Each structure is given as a SMILES string. The source made the active and inactive calls. The calls were made as follows: active = hit-call score of the fitted dose curve at least 0.9, where 1 is the maximum; inactive = score below 0.9.

Conditions in all cases: mRNA level, 48 h; actives raise or lower the signal
Read-out in assay [1]: Cytochrome P450 (CYP2B6), CYP2B6 (gene 1555)
Put plainly: LTEA_HepaRG_CYP2B6: Life Technologies and Expression Analysis (LTEA) Assay for Cytochrome P450 (CYP2B6) using HepaRG (AID 2283481). In short, it runs like this:
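Using 48 h treatment of HepaRG cells in serum-free induction medium, concentrations spanned half-log steps from 100 uM in 0.5% DMSO vehicle. CYP2B6 mRNA induction or loss is scored by qRT-PCR against DMSO.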

Read-out in assay [2]: Cytochrome P450 2C19 (Homo sapiens) (UniProt P33261)
In words: LTEA_HepaRG_CYP2C19: Life Technologies and Expression Analysis (LTEA) Assay for CYP2C19 using HepaRG (AID 2283482). The procedure, abridged:
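Human HepaRG liver cells received test chemicals for 48 h (highest 100 uM, half-log dilutions in 0.5% DMSO). CYP2C19 mRNA induction or loss is read by multiplexed qRT-PCR and fitted in both directions versus vehicle.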

Read-out in assay [3]: CYP2C8 (gene 1558)
In words: LTEA_HepaRG_CYP2C8: Life Technologies and Expression Analysis (LTEA) Assay for CYP2C8 using HepaRG (AID 2283483). In short, it runs like this: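 CYP2C8 expression measured by TaqMan qRT-PCR and normalized to three housekeeping genes. HepaRG cultures were treated for 48 h with an eight-point half-log series topping at 100 uM, vehicle 0.5% DMSO, duplicates; fitted both directions against DMSO.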

Read-out in assay [4]: CYP2C9 (gene 1559)
In words: LTEA_HepaRG_CYP2C9: Life Technologies and Expression Analysis (LTEA) Assay for CYP2C9 using HepaRG (AID 2283484). In short, it runs like this:
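CYP2C9 transcript level, quantified by TaqMan qRT-PCR against three housekeeping genes, was fitted bidirectionally relative to 0.5% DMSO. HepaRG cultures were treated 48 h, in duplicate, at eight half-log concentrations topping at 100 uM.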

Read-out in assay [5]: CYP2E1 (gene 1571)
Put plainly: LTEA_HepaRG_CYP2E1: Life Technologies and Expression Analysis (LTEA) Assay for CYP2E1 using HepaRG (AID 2283485). The procedure, abridged: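 Assay uses 48 h exposure of HepaRG hepatic cells, eight concentrations to 100 uM. Expression of CYP2E1 is quantified by TaqMan qRT-PCR with ACTB, GAPDH and POLR2A normalization; curves fitted in both directions relative to vehicle.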

Read-out in assay [6]: CYP4A11 (gene 1579)
Put plainly: LTEA_HepaRG_CYP4A11: Life Technologies and Expression Analysis (LTEA) Assay for CYP4A11 using HepaRG (AID 2283486). In short, it runs like this:
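Readout is CYP4A11 mRNA induction or suppression (qRT-PCR, ACTB/GAPDH/POLR2A normalization) in human HepaRG cells after 48 h chemical treatment, concentrations to 100 uM in 0.5% DMSO, fitted bidirectionally against vehicle.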

Read-out in assay [7]: Cytochrome P450 3A4 (Homo sapiens) (UniProt P08684)
In words: LTEA_HepaRG_CYP3A4: Life Technologies and Expression Analysis (LTEA) Assay for CYP3A4 using HepaRG (AID 2283487). The procedure, abridged:
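Differentiated HepaRG cells in serum-free induction medium exposed in duplicate for 48 h to 8 half-log concentrations up to 100 uM in 0.5% DMSO. CYP3A4 mRNA measured by qRT-PCR normalized to ACTB, GAPDH and POLR2A; bidirectional fit versus DMSO.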

Read-out in assay [8]: DNA damage-inducible transcript 3 (DDIT3), DDIT3 (gene 1649)
In words: LTEA_HepaRG_DDIT3: Life Technologies and Expression Analysis (LTEA) Assay for DNA damage-inducible transcript 3 (DDIT3) using HepaRG (AID 2283488). The procedure, abridged: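 Eight-point concentration-response (100 uM highest, half-log dilutions) in HepaRG, 48 h, duplicate wells. Endpoint: qRT-PCR mRNA, normalized (ACTB, GAPDH, POLR2A), bidirectional fitting with DMSO as baseline.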

Read-out in assay [9]: Pro-epidermal growth factor (Homo sapiens) (UniProt P01133)
In words: LTEA_HepaRG_EGF: Life Technologies and Expression Analysis (LTEA) Assay for Epidermal growth factor (EGF) using HepaRG (AID 2283489). In short, it runs like this: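 EGF expression changes in human HepaRG cells are scored by bidirectional fitting relative to 0.5% DMSO controls. Chemicals are tested at eight half-log concentrations up to 100 uM for 48 h in serum-free induction medium.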

Read-out in assay [10]: Early growth response protein 1 (EGR1) transcription factor, EGR1 (gene 1958)
Put plainly: LTEA_HepaRG_EGR1: Life Technologies and Expression Analysis (LTEA) Assay for Early growth response protein 1 (EGR1) transcription factor using HepaRG (AID 2283490). The procedure, abridged: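 EGR1 transcript levels quantified by qRT-PCR (Fluidigm arrays) against three housekeeping genes after 48 h chemical exposure of HepaRG cells. Eight-point half-log series topping at 100 uM, 0.5% DMSO vehicle, analyzed for gain or loss.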

Read-out in assay [11]: Ezrin (EZR), EZR (gene 7430)
In words: LTEA_HepaRG_EZR: Life Technologies and Expression Analysis (LTEA) Assay for Ezrin (EZR) using HepaRG (AID 2283491). In short, it runs like this:
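Differentiated human HepaRG cells, 48 h after plating, were exposed in serum-free induction medium for 48 hours to eight half-log concentrations up to 100 uM in 0.5% DMSO. EZR mRNA was measured by TaqMan qRT-PCR, normalized to ACTB, GAPDH and POLR2A, and fitted bidirectionally against DMSO.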

Read-out in assay [12]: Cytochrome P450 3A7 (Homo sapiens) (UniProt P24462)
In words: LTEA_HepaRG_CYP3A7: Life Technologies and Expression Analysis (LTEA) Assay for CYP3A7 using HepaRG (AID 2283492). The procedure, abridged:
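Cells were thawed, plated, cultured 48 h, then treated for a further 48 h with chemicals (eight-point half-log series from 100 uM, 0.5% DMSO). RNA was isolated and CYP3A7 expression quantified by qRT-PCR normalised to ACTB, GAPDH and POLR2A.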

Read-out in assay [13]: CYP3A5 (gene 1577)
Put plainly: LTEA_HepaRG_CYP3A5: Life Technologies and Expression Analysis (LTEA) Assay for CYP3A5 using HepaRG (AID 2283493). The procedure, abridged:
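Readout was CYP3A5 mRNA by qRT-PCR. HepaRG cultures were exposed for 48 h in serum-free induction medium to chemicals at up to 100 uM, and responses were fitted in both directions relative to DMSO vehicle.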

Read-out in assay [14]: Fatty Acid-Binding Protein 1 (FABP1), FABP1 (gene 2168)
In words: LTEA_HepaRG_FABP1: Life Technologies and Expression Analysis (LTEA) Assay for Fatty Acid-Binding Protein 1 (FABP1) using HepaRG (AID 2283494). In short, it runs like this:
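FABP1 expression by TaqMan qRT-PCR, normalised to three housekeeping genes, in HepaRG cells after 48 h chemical treatment. Eight-point half-log series topping at 100 uM in 0.5% DMSO, duplicates; gain or loss fitted relative to vehicle.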

Read-out in assay [15]: Cytochrome P450 4A22 (Homo sapiens) (UniProt Q5TCH4)
Put plainly: LTEA_HepaRG_CYP4A22: Life Technologies and Expression Analysis (LTEA) Assay for Cytochrome P450 4A22 (CYP4A22) using HepaRG (AID 2283495). The procedure, abridged: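 Cryopreserved HepaRG cells, plated and cultured 48 h, then switched to serum-free induction medium and treated 48 h (duplicates, up to 100 uM, half-log steps, 0.5% DMSO). Expression change of CYP4A22 was fitted bidirectionally against vehicle.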

Read-out in assay [16]: Cytochrome P450 7A1 (Homo sapiens) (UniProt P22680)
In words: LTEA_HepaRG_CYP7A1: Life Technologies and Expression Analysis (LTEA) Assay for Cytochrome P450 7A1 (CYP7A1) using HepaRG (AID 2283496). The procedure, abridged: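 Using 0.5% DMSO as vehicle and baseline, chemicals were tested in duplicate over an 8-point range from 100 uM on HepaRG cells for 48 h; qRT-PCR signals were normalised to ACTB, GAPDH and POLR2A.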

Read-out in assay [17]: Glutathione S-Transferase (GSTA2), GSTA2 (gene 2939)
In words: LTEA_HepaRG_GSTA2: Life Technologies and Expression Analysis (LTEA) Assay for Glutathione S-Transferase (GSTA2) using HepaRG (AID 2283497). The procedure, abridged: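 GSTA2 transcript levels came from Fluidigm TaqMan qRT-PCR normalized to three housekeeping genes, fitted in both directions against DMSO. HepaRG cultures received chemicals for 48 h in serum-free induction medium (0.5% DMSO), 8 half-log concentrations up to 100 uM, duplicate.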

Read-out in assay [18]: Glutamate-cysteine ligase catalytic (GCLC), GCLC (gene 2729)
In words: LTEA_HepaRG_GCLC: Life Technologies and Expression Analysis (LTEA) Assay for Glutamate-cysteine ligase catalytic (GCLC) using HepaRG (AID 2283498). The procedure, abridged:
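Expression by TaqMan qRT-PCR, normalized to three housekeeping genes (ACTB, GAPDH, POLR2A), with up- or down-regulation fitted against DMSO. HepaRG cells dosed in duplicate for 48 h with 8 half-log concentrations up to 100 uM, vehicle 0.5% DMSO.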

Read-out in assay [19]: growth arrest and DNA damage 45 (GADD45G), GADD45G (gene 10912)
Put plainly: LTEA_HepaRG_GADD45G: Life Technologies and Expression Analysis (LTEA) Assay for growth arrest and DNA damage 45 (GADD45G) using HepaRG (AID 2283499). In short, it runs like this: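 Human hepatic HepaRG line treated 48 h with chemicals (eight concentrations, half-log steps from 100 uM); transcript induction or repression of GADD45G scored by qRT-PCR versus DMSO vehicle.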

Read-out in assay [20]: Glutamate-cysteine ligase regulatory (GCLM), GCLM (gene 2730)
In words: LTEA_HepaRG_GCLM: Life Technologies and Expression Analysis (LTEA) Assay for Glutamate-cysteine ligase regulatory (GCLM) using HepaRG (AID 2283500). The procedure, abridged: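 In this multiplexed HepaRG gene-expression assay, GCLM mRNA change after 48 h treatment (8 concentrations, max 100 uM) was scored against DMSO by bidirectional curve fitting.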

Chain of Cytochrome P450 3A4 (Homo sapiens) (P08684 whole entry, looked up): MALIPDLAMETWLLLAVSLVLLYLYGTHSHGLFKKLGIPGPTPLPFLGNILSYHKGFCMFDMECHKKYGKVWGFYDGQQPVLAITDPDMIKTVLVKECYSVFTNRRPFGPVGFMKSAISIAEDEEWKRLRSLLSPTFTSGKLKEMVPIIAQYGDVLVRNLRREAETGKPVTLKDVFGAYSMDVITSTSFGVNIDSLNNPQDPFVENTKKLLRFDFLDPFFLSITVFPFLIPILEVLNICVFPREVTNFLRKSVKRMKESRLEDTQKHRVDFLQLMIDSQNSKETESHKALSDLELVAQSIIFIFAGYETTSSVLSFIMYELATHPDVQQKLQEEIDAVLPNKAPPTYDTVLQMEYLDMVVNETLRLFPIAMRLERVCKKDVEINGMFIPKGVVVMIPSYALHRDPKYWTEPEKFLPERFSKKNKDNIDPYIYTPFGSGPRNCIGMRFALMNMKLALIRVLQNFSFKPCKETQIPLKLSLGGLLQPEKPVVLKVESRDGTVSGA
Chain of Cytochrome P450 3A7 (Homo sapiens) (P24462 whole entry, looked up): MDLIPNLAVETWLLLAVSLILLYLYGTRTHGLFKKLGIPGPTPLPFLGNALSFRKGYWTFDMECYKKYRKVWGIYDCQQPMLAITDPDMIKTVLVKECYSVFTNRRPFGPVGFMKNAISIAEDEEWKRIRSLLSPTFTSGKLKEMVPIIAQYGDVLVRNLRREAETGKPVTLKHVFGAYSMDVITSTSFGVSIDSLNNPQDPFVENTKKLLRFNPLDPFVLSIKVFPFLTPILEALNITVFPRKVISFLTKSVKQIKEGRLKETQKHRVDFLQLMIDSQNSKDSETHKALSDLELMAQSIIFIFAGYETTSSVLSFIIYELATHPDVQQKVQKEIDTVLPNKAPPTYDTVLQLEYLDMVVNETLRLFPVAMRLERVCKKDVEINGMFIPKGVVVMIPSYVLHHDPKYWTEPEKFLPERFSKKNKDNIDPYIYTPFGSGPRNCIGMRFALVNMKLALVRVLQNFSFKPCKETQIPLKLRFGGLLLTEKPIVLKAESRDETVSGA
Chain of Cytochrome P450 2C19 (Homo sapiens) (P33261 whole entry, looked up): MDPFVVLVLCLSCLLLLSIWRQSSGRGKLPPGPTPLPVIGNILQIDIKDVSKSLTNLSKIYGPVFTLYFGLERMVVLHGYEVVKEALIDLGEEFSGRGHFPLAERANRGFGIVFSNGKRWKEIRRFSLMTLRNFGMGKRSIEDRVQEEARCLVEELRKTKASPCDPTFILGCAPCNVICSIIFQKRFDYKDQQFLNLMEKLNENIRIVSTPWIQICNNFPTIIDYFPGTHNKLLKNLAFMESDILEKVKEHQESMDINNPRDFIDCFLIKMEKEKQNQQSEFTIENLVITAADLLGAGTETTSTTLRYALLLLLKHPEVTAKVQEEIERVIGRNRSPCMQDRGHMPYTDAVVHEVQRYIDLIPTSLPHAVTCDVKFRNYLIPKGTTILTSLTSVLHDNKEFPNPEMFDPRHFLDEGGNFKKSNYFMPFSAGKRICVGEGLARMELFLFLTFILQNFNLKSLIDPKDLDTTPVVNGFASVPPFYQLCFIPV

In the case of `CC(C)COC(=O)c1ccccc1C(=O)OCC(C)C`, the compound was called inactive in assay [1], in assay [2], in assay [3], in assay [4], in assay [5] and in assay [6]. The compound was classed as inactive in assay [7], in assay [8], in assay [9], in [10], in assay [11] and in assay [12]. Also, the result in assay [13], in [14], in assay [15], in assay [16], in assay [17] and in [18] was inactive. Also, the result in assay [19] and in [20] was inactive.
For `CCNS(=O)(=O)C(F)(F)C(F)(F)C(F)(F)C(F)(F)C(F)(F)C(F)(F)C(F)(F)C(F)(F)F`, the outcome in assay [1], in assay [2], in assay [3], in assay [4], in [7] and in assay [8] was inactive. The compound was called inactive in assay [9], in assay [11], in [12], in [13] and in [18]. Besides, the AC50 in assay [5] was 48.2 µM (active); in assay [6] it was 12 µM (active); in assay [10], 35.6 µM (active); in [14], 59.3 µM (active); in assay [16] it was 48.2 µM (active); in [17], 48.2 µM (active). Further, the half-maximal activity concentration (AC50) in [19] was 36.6 µM (active).
As to `CS(=O)(=O)NC(=O)c1cc(Oc2ccc(C(F)(F)F)cc2Cl)ccc1[N+](=O)[O-]`, the concentration at half-maximal activity (AC50) is 3.63 µM (active) in assay [1]; 1.52 µM (active) in assay [2]; 1.76 µM (active) in assay [3]; 9.92 µM (active) in assay [5]; 2.84 µM (active) in assay [6]; 1.23 µM (active) in assay [7]. Moreover, in assay [12], the concentration at half-maximal activity (AC50) was 4.43 µM (active). Besides, the compound was called inactive in assay [4], in assay [8], in assay [9], in assay [10], in [11] and in assay [14]. For the same compound, the call in assay [15], in [16], in assay [17], in [18], in assay [19] and in assay [20] was inactive.

A word on the AC50: it is the concentration giving half of the maximal activity seen.

The values above are taken from PubChem BioAssay (EPA / NIEHS).
